Article PMC4081100, “A DNA-binding-site landscape and regulatory network analysis for NAC transcription factors in Arabidopsis thaliana”

Experiments:
Assay in all cases: universal protein binding microarray (PBM); transcription factors of Arabidopsis thaliana; high values mean tight binding
GST-ANAC055(1-171) = biological target: T1, GST-ANAC055(1-171) (Arabidopsis thaliana, UniProt Q9LDY8 1-171); details: protein: recombinant; tags: GST; chain copies: 2; dsDNA, one strand shown
T1 sequence: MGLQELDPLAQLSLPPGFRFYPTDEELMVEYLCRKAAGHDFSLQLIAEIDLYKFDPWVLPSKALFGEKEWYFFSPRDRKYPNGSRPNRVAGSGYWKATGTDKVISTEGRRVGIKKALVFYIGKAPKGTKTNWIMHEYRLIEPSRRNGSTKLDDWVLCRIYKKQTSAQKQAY
How it was run: (§1)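 Binding is expressed as the normalised enrichment score (E-score). Proteins carrying a GST tag, whether NAC-domain, full-length or DNA-binding-domain forms, were induced in cells, and zinc acetate was added for zinc-finger proteins. After purification on glutathione–Sepharose 4B and quantification by A280 or anti-GST western blot, each was applied in duplicate at 200 to 500 nM final to custom all-10-mer Agilent 4 × 180K arrays made double-stranded by primer extension. Gapped and ungapped 8-mers were scored.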

GST-ATAF1 NAC domain = biological target: T2, GST-ATAF1 NAC domain (Arabidopsis thaliana, UniProt Q39013 7-158); details: protein: recombinant; tags: GST; chain copies: 2; dsDNA, one strand shown
T2 sequence: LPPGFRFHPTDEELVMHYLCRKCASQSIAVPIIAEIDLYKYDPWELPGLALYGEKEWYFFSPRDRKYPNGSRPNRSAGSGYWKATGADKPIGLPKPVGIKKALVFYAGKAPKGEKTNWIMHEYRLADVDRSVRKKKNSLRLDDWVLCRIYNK
How it was run: as §1

GST-NST2(1-184) = biological target: T3, GST-NST2(1-184) (Arabidopsis thaliana, UniProt Q9M274 1-184); details: protein: recombinant; tags: GST; chain copies: 2; dsDNA, one strand shown
T3 sequence: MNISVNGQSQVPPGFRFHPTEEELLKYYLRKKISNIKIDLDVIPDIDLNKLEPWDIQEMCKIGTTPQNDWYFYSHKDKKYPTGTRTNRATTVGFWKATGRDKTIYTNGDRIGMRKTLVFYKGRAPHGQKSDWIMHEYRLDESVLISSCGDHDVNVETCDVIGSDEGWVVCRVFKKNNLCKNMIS
How it was run: as §1

GST-WRKY1(266-371) = GST-WRKY1(266-371) (Arabidopsis thaliana, UniProt Q9SI37 266-371); details: protein: recombinant; tags: GST; dsDNA, one strand shown
How it was run: as §1

[1] = biological target: T4, GST-ANAC092(1-285) full length (Arabidopsis thaliana, UniProt Q9FKA0 1-285); details: protein: recombinant; tags: GST; chain copies: 2; dsDNA, one strand shown
T4 sequence: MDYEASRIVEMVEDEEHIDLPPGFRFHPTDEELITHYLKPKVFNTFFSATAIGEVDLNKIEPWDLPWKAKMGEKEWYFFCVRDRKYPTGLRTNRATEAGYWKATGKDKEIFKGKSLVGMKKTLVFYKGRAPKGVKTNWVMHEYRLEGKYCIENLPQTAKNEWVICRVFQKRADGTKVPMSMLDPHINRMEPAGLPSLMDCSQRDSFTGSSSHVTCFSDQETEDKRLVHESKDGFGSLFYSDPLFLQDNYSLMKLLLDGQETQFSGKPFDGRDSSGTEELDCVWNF
How it was run: as §1

GST-ANAC019 NAC domain = biological target: T5, GST-ANAC019 NAC domain (Arabidopsis thaliana, UniProt Q9C932 14-162); details: protein: recombinant; tags: GST; chain copies: 2; dsDNA, one strand shown
T5 sequence: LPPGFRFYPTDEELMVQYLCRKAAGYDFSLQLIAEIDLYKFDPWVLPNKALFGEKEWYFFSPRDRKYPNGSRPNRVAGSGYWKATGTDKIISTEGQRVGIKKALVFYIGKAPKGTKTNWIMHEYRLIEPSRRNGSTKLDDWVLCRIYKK
How it was run: as §1

GST-NAP(1-166) = biological target: T6, GST-NAP(1-166) (Arabidopsis thaliana, UniProt O49255 1-166); details: protein: recombinant; tags: GST; chain copies: 2; dsDNA, one strand shown
T6 sequence: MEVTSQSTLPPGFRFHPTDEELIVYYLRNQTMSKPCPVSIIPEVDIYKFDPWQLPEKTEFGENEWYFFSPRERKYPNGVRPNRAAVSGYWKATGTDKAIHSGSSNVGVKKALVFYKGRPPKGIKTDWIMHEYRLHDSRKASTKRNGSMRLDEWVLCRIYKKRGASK
How it was run: as §1

GST-NTL8 NAC domain = biological target: T7, GST-NTL8 NAC domain (Arabidopsis thaliana, UniProt Q9XIN7 14-156); details: protein: recombinant; tags: GST; chain copies: 2; dsDNA, one strand shown
T7 sequence: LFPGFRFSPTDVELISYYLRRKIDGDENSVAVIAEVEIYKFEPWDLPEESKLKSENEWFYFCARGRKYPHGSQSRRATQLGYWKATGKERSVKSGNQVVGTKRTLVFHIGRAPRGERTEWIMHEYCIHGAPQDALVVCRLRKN
How it was run: as §1

GST-NTL6(1-168) = GST-NTL6(1-168) (Arabidopsis thaliana, UniProt Q9SCK6 1-168); details: protein: recombinant; tags: GST; chain copies: 2; dsDNA, one strand shown
How it was run: as §1

Sequence of GST-NTL6(1-168) (Q9SCK6 1-168): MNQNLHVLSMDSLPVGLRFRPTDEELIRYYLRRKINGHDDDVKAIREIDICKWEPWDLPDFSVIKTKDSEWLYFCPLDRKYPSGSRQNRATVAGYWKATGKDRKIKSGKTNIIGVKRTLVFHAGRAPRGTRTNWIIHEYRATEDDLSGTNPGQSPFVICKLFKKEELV
Sequence of GST-WRKY1(266-371) (Q9SI37 266-371): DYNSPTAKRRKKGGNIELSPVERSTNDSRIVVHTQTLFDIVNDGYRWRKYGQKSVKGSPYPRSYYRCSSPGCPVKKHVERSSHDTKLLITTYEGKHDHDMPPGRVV

Sequence: TCGTCAAA
- binding signal (GST-ANAC055(1-171)): 0.0878 E-score
- binding signal (GST-ATAF1 NAC domain): 0.0946 E-score
- binding signal (GST-NST2(1-184)): 0.0744 E-score
- binding signal (GST-WRKY1(266-371)): 0.432 E-score

Sequence: ACTTGACT
- binding signal (GST-ANAC055(1-171)): 0.0752 E-score
- binding signal (GST-ATAF1 NAC domain): 0.186 E-score
- binding signal [1]: 0.0808 E-score
- binding signal (GST-NST2(1-184)): 0.0742 E-score
- binding signal (GST-WRKY1(266-371)): 0.456 E-score

Sequence: AGTCAATG
- binding signal (GST-ATAF1 NAC domain): 0.0527 E-score
- binding signal (GST-NST2(1-184)): 0.0628 E-score
- binding signal (GST-WRKY1(266-371)): 0.481 E-score

Sequence: TGACCCCA
- binding signal (GST-ANAC019 NAC domain): 0.0651 E-score
- binding signal (GST-WRKY1(266-371)): 0.428 E-score

Sequence: GAAAAGTC
- binding signal (GST-ANAC019 NAC domain): 0.139 E-score
- binding signal (GST-ATAF1 NAC domain): 0.137 E-score
- binding signal (GST-NAP(1-166)): 0.145 E-score
- binding signal (GST-NST2(1-184)): 0.0971 E-score
- binding signal (GST-NTL8 NAC domain): 0.19 E-score
- binding signal (GST-WRKY1(266-371)): 0.413 E-score

Sequence: GAAAGTCA
- binding signal (GST-ATAF1 NAC domain): 0.0574 E-score
- binding signal [1]: 0.0781 E-score
- binding signal (GST-WRKY1(266-371)): 0.461 E-score

Sequence: GAATTGAC
- binding signal (GST-ANAC055(1-171)): 0.0993 E-score
- binding signal (GST-ATAF1 NAC domain): 0.092 E-score
- binding signal [1]: 0.0675 E-score
- binding signal (GST-NST2(1-184)): 0.0714 E-score
- binding signal (GST-NTL8 NAC domain): 0.051 E-score
- binding signal (GST-WRKY1(266-371)): 0.439 E-score

Sequence: TGACTGCA
- binding signal (GST-NTL6(1-168)): 0.0778 E-score
- binding signal (GST-ANAC055(1-171)): 0.0624 E-score
- binding signal (GST-ATAF1 NAC domain): 0.0918 E-score
- binding signal (GST-WRKY1(266-371)): 0.413 E-score

Sequence: AGGTCAAT
- binding signal (GST-NTL6(1-168)): 0.137 E-score
- binding signal (GST-ANAC055(1-171)): 0.0969 E-score
- binding signal (GST-WRKY1(266-371)): 0.478 E-score

Sequence: CAGTCAGA
- binding signal (GST-ANAC019 NAC domain): 0.0745 E-score
- binding signal (GST-WRKY1(266-371)): 0.404 E-score

Sequence: GAAGGTCA
- binding signal (GST-NTL6(1-168)): 0.116 E-score
- binding signal (GST-NTL8 NAC domain): 0.0878 E-score
- binding signal (GST-WRKY1(266-371)): 0.426 E-score

Sequence: GGAAGTCA
- binding signal (GST-NTL6(1-168)): 0.132 E-score
- binding signal (GST-ANAC019 NAC domain): 0.0521 E-score
- binding signal [1]: 0.0837 E-score
- binding signal (GST-NTL8 NAC domain): 0.0895 E-score
- binding signal (GST-WRKY1(266-371)): 0.429 E-score

Sequence: GTTTGACA
- binding signal (GST-ANAC055(1-171)): 0.0647 E-score
- binding signal (GST-ATAF1 NAC domain): 0.101 E-score
- binding signal (GST-NST2(1-184)): 0.0521 E-score
- binding signal (GST-WRKY1(266-371)): 0.417 E-score

Sequence: GGTCAAGA
- binding signal (GST-ANAC019 NAC domain): 0.09 E-score
- binding signal [1]: 0.0594 E-score
- binding signal (GST-NST2(1-184)): 0.08 E-score
- binding signal (GST-WRKY1(266-371)): 0.477 E-score

Sequence: CACGGTCA
- binding signal (GST-ANAC019 NAC domain): 0.052 E-score
- binding signal (GST-NTL8 NAC domain): 0.063 E-score
- binding signal (GST-WRKY1(266-371)): 0.44 E-score

Sequence: CGTTTGAC
- binding signal (GST-ATAF1 NAC domain): 0.0858 E-score
- binding signal (GST-NAP(1-166)): 0.0589 E-score
- binding signal (GST-NST2(1-184)): 0.0861 E-score
- binding signal (GST-WRKY1(266-371)): 0.476 E-score
